# Reference: the OligoGym collection
# Target: TCEANC2
# Experiment: pooled miR-30 sensor sort-seq; sequence = guide strand
# Conditions: shRNA
row,Sequence,sensor-assay potency score (higher = more potent)
1,TTGATTTTAACACTTCCCTGGA,0.232
2,TATAGTAGTAACTTCATCTGAC,0.875
3,TTGAGTTTCAGTTACCTGCAGG,-0.555
4,TTGATCAGGAAGCTCCAGCATA,-0.895
5,TTACGCATCTTGTTCACAGTGT,0.769
6,TTCTACAACCACAACTCTCTTC,-0.1

# Target: TCERG1
# Experiment: as above
# Conditions: shRNA
row,Sequence,sensor-assay potency score (higher = more potent)
1,TTGTCTTTTACTTTGCTCCATC,-0.934
2,TTGATGAACTATCTACTGCTTT,-0.0553
3,TTGTGCTTGCACTTGTGCCTGG,0.389
4,TTCTGATTGCTGAATAACCTTA,-0.804
5,TTATTATCGTCTCTCTTCCGTT,-0.906
6,TATCAGACCATGACACATCTGA,0.29
7,TACATACTGATCAAACACCTGT,0.349
8,TTTATTATCGTCTCTCTTCCGT,0.45
9,TTGCTTTGAATCTTGAATCTTT,0.533
10,TGAATCTTGAATCTTTAGCATG,-1.15
11,TGGATCGACAGCATTGTCGGAG,-0.29
12,TTAATCTTCTCTTCTAACTTTT,-0.478

# Target: TCL1B
# Experiment: as above
# Conditions: shRNA
row,Sequence,sensor-assay potency score (higher = more potent)
1,TTAATTAACCAGTACTGTGAGG,-0.714
2,TCCTCATCTTCGTAGATGCCAG,-1.52
3,AACTGGAATCCGCTGCTCGGTA,-1.06
4,TTGAACCGCACGACCACAGTCA,-0.246
5,TACATGAAGATCCTCACTGAGG,-0.791
6,TCTGGATCCACAGACGGCCAGG,-1.15
7,TTCATATCTGCTGCCCTGGGAG,-0.879
8,TGTTAGGACCAGCTGCTCCATA,-1.25
9,TCTGCTATTTCCCAGAAACTGG,-1.48
10,ATGCTGGGTTCATATCTGCTGC,-1.39
11,TGCTCCATAGAGTCAATCTGGC,-0.928
12,TTTCCCAGAAACTGGAATCCGC,-0.902

# Target: TCTN3
# Experiment: as above
# Conditions: shRNA
row,Sequence,sensor-assay potency score (higher = more potent)
1,TTGGTCTCTATCTCATAGGTGA,-0.211
2,TATAGGAATCGAACTCCTGATA,-0.82
3,TAACTTGCTGAGAATCCTGTAT,-0.198
4,TTACTCTCTAGGAAACCTGCAG,0.205
5,TGTAACTTGCTGAGAATCCTGT,0.381
6,TTTTAACAGAGCAACTTCCATT,-0.964
7,TTTATAGCTGAAATGCTGCAGT,0.223
8,TTGTCTACACAAACCCAGCTTG,-0.828
9,TTTTACTCTCTAGGAAACCTGC,-1.11
10,TTAGAATCCATGAAAACTCTTG,0.212
